DRV1 agonist – activates human resolvin D1 receptor GPR32; CHO-K1 GPR32 beta-arrestin PathHunter luminescence, 90 min; zero percent set by DMSO-only wells; activation, % at 76.9 µM; 48,000 compounds, 2.5% hits; AID 1346428;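 active means activation of at least 60% and not above a set upper limit, about 1 call in 100 departs from these limits; inconclusive means activation of 40% to 60%, or above that upper limit; inactive means activation under 40%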; further: 0% is about no effect
Target sequence (O75388 whole entry, looked up): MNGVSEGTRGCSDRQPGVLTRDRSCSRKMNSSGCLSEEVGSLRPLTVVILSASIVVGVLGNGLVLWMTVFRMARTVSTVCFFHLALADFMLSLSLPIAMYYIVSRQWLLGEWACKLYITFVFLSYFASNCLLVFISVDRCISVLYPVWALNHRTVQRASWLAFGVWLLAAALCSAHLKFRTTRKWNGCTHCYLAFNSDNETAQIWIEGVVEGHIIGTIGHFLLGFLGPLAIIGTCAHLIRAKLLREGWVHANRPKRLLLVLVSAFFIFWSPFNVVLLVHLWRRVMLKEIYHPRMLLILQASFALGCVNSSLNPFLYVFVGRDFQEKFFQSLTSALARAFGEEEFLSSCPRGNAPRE
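Readings come from a cell-based beta-arrestin complementation format: CHO-K1 GPR32 stable cells (2,500/well) treated 90 min with compounds, then beta-Gal substrate added for 1 h before chemiluminescence imaging.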
GALK inhibitor – inhibits human galactokinase. 44,000 tested, under 10 active. recombinant GALK, Kinase-Glo ATP luminescence, 1 h. Potency, µM (series often up to 57.5 µM), for inactives: at the highest dose activity, negative = inhibition, usual class: inhibitors. P51570. AID 1347072;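 further: plate controls were full GALK reaction for no effect and reaction lacking GALK for full effect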
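Human GALK (5 nM) was incubated with 35 uM ATP and 100 uM galactose in 20 mM HEPES pH 8.0 with MgCl2, NaCl, DTT and BSA for 1 h at room temperature. Remaining ATP was measured by Kinase-Glo Plus luminescence.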
HTT prom inh – inhibitors of huntingtin promoter activity | Potency, µM (series often up to 57.5 µM), without a hit: at the top dose activity change, negative = inhibition, most hits filed as inhibitors | 48,000 compounds, 0.93% hits | HEK293 HTT promoter firefly luciferase reporter, 24 h; further: potency means the concentration at half of the fitted maximal effect; nearly all actives have a fitted effect of over 50% in size
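Luminescence was read after Dual-Glo reagent and a 10 min room-temperature incubation. Values were normalized to vehicle (0% activity) and zero RLU (-100% activity). Reporter HEK293 cells had been exposed to compounds (up to 57.5 uM final) for 24 h.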
PTAP-TSG101 blk – blocks PTAP binding to human TSG101, validation. Fluorescence polarization, FITC-PTAP peptide/Tsg101, 20 min. Potency, µM (titrated, usually from 115 µM), usual class: inhibitors. 44,000 tested, under 10 active; further: potency means the concentration at half of the fitted maximal effect; 0% is about no effect
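FITC-labeled PTAP peptide (50 nM final) binding to Tsg101 binding domain (10 uM final) read by fluorescence polarization after 20 min at r.t. in HEPES pH 7.5 buffer. Actives by CRC class, <25 µM.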
B2AR arrestin ag – beta-arrestin recruitment by human beta2-adrenergic receptor ligands | P07550 | Potency, µM (top dose mostly 46.1 µM), actives largely listed as activators | HTLA Tango cells, beta-arrestin recruitment, luciferase luminescence, 18 h | 44,000 tested, under 10 active;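 further: potency means the concentration at half of the fitted maximal effect; 0% = DMSO and full agonism = EC100 isoproterenol or metaproterenol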
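Tango cell line, 1% FBS DMEM; cpd titration up to 46 microM; 18 hr, 37 degrees C, 5% CO2. Luciferin/ATP substrate mix added, 15 min RT, luminescence. %Activity, CRC fitting, curve-class categorization.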
HTT-AS act – HTT-AS promoter activation | HEK293 HTT-AS promoter firefly luciferase reporter, 24 h; response scale: percent change from vehicle, -100% = no light | Potency, µM (highest dose often 57.5 µM), for inactives: at the top dose activity change, positive = activation, actives largely listed as activators | 48,000 compounds, 0.24% hits; further: potency means the concentration at half of the fitted maximal effect; nearly all actives have a fitted effect of over 55% in size
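HEK293 cells carrying firefly luciferase reporters were seeded at 2,500 per well in Opti-MEM and cultured for 24 h. They were then treated with compounds at up to 57.5 uM final for 24 h at 37 degrees C before Dual-Glo luminescence readout.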
* = called active by the depositor; i = inactive; ? = inconclusive; / = no result given; ! = not confirmed by another sample; [ ] = remark or other dose. A selection: hits, their analogues and other compounds. The true share with any hit is near 3.6%. Unless noted, the call rests on the fitted dose curve; in most records, active means well fitted curve in the direction sought with a large enough effect; inconclusive means small, poorly fitted or top-dose-only effect, or another doubt; inactive means no such curve, though single readings can be large; an effect the other way counts as inactive or inconclusive.

SMILES	DRV1 agonist	GALK inhibitor	HTT prom inh	PTAP-TSG101 blk	B2AR arrestin ag	HTT-AS act
O=S(=O)(NCC(Nc1ccc(Cl)cc1)c1ccccc1)c1ccccc1 (stereo not given)	109*	7%	?	i	i	-23%
CCOC(=O)c1c(Nc2ccccc2)nnc(-c2ccccc2)c1-c1ccccc1	-16	3%	-28%	i	i	-21%
COCCOc1ccc2c(c1)ncn2-c1ccc2cccc(N3CCC(N)CC3)c2n1	/	/	?	/	/	-3%
CNC(=O)c1c(I)c(NC(C)=O)c(I)c(C(=O)O)c1I	30	/	0%	/	/	1%
Cc1nc2sc(C(N)=O)c(N)c2c(-c2ccc(Br)cc2)c1C(=O)Nc1ccc(Cl)cc1	88*	3%	?	i	i	-49%
Cc1cccc(NC(=O)CSc2nc(-c3cccs3)nc3cc(=O)[nH]n23)c1	-22	4%	/	i	i	/
O=C(NCC(c1cccs1)S(=O)(=O)c1cccs1)c1ccc(Cl)cc1 (stereo not given)	100*	-3%	-19%	i	i	-21%
NCCCC(N)CC(=O)NCC1NC(=O)C(CO)NC(=O)C(N)CNC(=O)C(C2CCN=C(N)N2)NC(=O)C(=CNC(N)=O)NC1=O (stereo not given)	7	/	3%[0.739 µM]	/	/	-1%[0.74 µM]
CCOc1cc2c(c(F)c1OCC)C(=N)N(CC(=O)c1cc(N3CCOCC3)c(OC)c(C(C)(C)C)c1)C2	/	/	?	/	/	-31%
COc1ccccc1-c1cc(C(=O)Nc2c(C)nn(Cc3ccc(Cl)cc3)c2C)no1	72*	0%	/	i	i	/
Cc1cccc(N2CCN(C(=O)Nc3ccc(F)cc3)CC2C)c1 (stereo not given)	63*	-1%	-11%	i	i	-11%
CC1CCN(C(=O)c2cc(-c3cccc(Cl)c3)on2)CC1	28	6%	/	i	i	/
Cc1ccccc1Nc1c(-c2ccccc2)nc2cccc(C)n12	-20	2%	-15%	i	i	3%
O=C(NCCO)c1ccc(-c2nnc(Nc3ccc(OC(F)(F)Cl)cc3)c3ccccc23)cc1	66*	7%	?	i	i	-49%
CCOC(=O)c1[nH]c(C)c(C(=O)NCc2ccc(F)cc2)c1C	11	?	-37%	i	i	0%
CC(C)(C)c1ccc(C(=O)Nc2onc3c2CCCC3)cc1	88*	0%	?	i	i	?
O=C(Nc1ccc(N2CCN(CCOc3ccc(Cl)cc3)CC2)c(C(=O)O)c1)c1ccc(F)cc1	-5	-2%	-31%	i	i	-25%
O=C(Cn1nnc(-c2ccccc2Cl)n1)Nc1ccc(Br)cc1	11	0%	11%	i	i	5%
CC(C)C(=O)Nc1cccc(C(=O)Nc2nnc(CC(C)(C)C)s2)c1	62*	0%	?	i	i	15%[11.5 µM]
COc1ccc(NS(=O)(=O)c2ccc3c(c2)CCCN3C(=O)C2CCC2)cc1OC	?	-1%	1.8µM*	i	i	-29%
O=C(Nc1ccc(Cl)c(C(F)(F)F)c1)C1CCN(S(=O)(=O)c2cccc3nonc23)CC1	79*	3%	?	i	i	-58%
Cc1ccc(C2NC(=O)c3n[nH]c(-c4cccs4)c32)cc1 (stereo not given)	120*	7%	-16%	i	i	-19%
Cc1ccccc1C(C(=O)NC1CCCCC1)N(C(=O)CNc1ccc(C#N)cc1)c1cccc(F)c1 (stereo not given)	/	/	7%	/	/	0%
COc1ccccc1C1c2c(-c3ccc(Cl)cc3)n[nH]c2C(=O)N1c1ccc(C)cc1 (stereo not given)	-21	6%	?	i	i	-35%
C[C@@H]1CCO[C@H]2Cn3cc(C(=O)NCc4ccc(F)cc4F)c(=O)c(O)c3C(=O)N12	/	/	9%	/	/	21%
SMILES	DRV1 agonist	GALK inhibitor	HTT prom inh	PTAP-TSG101 blk	B2AR arrestin ag	HTT-AS act
O=C(Nc1nc2ccc(F)cc2s1)c1nc(S(=O)(=O)Cc2ccccc2)ncc1Cl	91*	0%	?	i	i	-46%
COc1ccc2c(c1)CCc1c(C(=O)Nc3c(C)nn(Cc4ccc(C)cc4)c3C)noc1-2	-1	4%	22µM*	i	i	-47%
Cc1ccc(NS(=O)(=O)c2ccc3c(c2)CCCN3C(=O)C2CCC2)cc1Cl	-2	1%	22µM*	i	i	-28%
COc1c(OCCCN2CCOCC2)ccc2c3n(c(=NC(=O)c4cnc(N)nc4)nc12)CCN3	/	/	?	/	/	-41%[25.1 µM]
Cc1ccc(C(N)=O)cc1Nc1nccc(-c2cn(C(C)C)c3cnccc23)n1	/	/	?	/	/	-30%
COc1cccc(-c2nc(CS(=O)(=O)CC(=O)NCCc3ccc(OC)cc3OC)c(C)o2)c1	-27	2%	-28%	i	i	-21%
COC(=O)c1cc(S(N)(=O)=O)ccc1OC	-3	/	-1%	/	/	0%
O=C(CCn1cnc2onc(-c3ccc(F)cc3)c2c1=O)Nc1ccc(F)c(Cl)c1	7	3%	22µM*	i	i	-75%
COc1ccc(-c2ccc3c(N4CCOC[C@H]4C)nc(N4CCOC[C@H]4C)nc3n2)cc1CO	/	/	?	/	/	-26%
CC(C)c1cnn2c(NCc3ccccc3)cc(NCCCCCCN)nc12	/	/	?	/	/	-23%
CC(=O)Nc1nc(C)c(-c2ccc(Cl)c(S(=O)(=O)NCCO)c2)s1	/	/	?	/	/	-35%
Cc1cc(Br)ccc1NC(=O)C(Cc1ccccc1)NS(=O)(=O)c1ccc(Br)s1 (stereo not given)	65*	1%	-30%	i	i	-27%
CC(C)c1ccccc1NC(=O)CSc1nnc(COc2ccccc2)o1	12	4%	0%[11.5 µM]	i	i	17%[11.5 µM]
CCc1c(C)nc2nncn2c1NCc1ccc(Cl)cc1	66*	1%	?	i	i	-44%
COc1ccc(NC(=O)c2ccc(-c3nc(CSc4ccccc4)c(C)o3)cc2)cc1OC	16	3%	?	i	i	-23%
Cc1oc(-c2ccc(C(=O)N(C)Cc3ccccc3)cc2)nc1CN1CCc2ccccc21	-6	1%	8.9µM*	i	i	-52%
Cc1ccc(-c2noc(-c3ccccc3NC(=O)C3CC(=O)N(c4cccc(C)c4)C3)n2)cc1 (stereo not given)	6	0%	22%	i	i	23%
COc1cccc(Cn2c(=O)cc(C)c3c(C)nn(C)c32)c1	79*	0%	?	i	i	-31%
O=C(c1cc(-c2cccc(Cl)c2)on1)N1CCCCC1	66*	1%	/	i	i	/

Screening data deposited in PubChem by National Center for Advancing Translational Sciences (NCATS).
